One may read the AC50 as the concentration at which the activity in the assay is half-maximal.

Several values for one entry are separate records, joined by “and”; a condition that tells them apart may be missing. Equal values may be shown once. Inconclusive results are not listed. Where a structure was tested more than once in an assay, its records may differ in their call. Activity calls are given as the source filed them. How the source made its calls, unless noted: active means hit-call score of the fitted dose curve at least 0.9, where 1 is the maximum; inactive means score below 0.9.

Assay [1] is described as follows: CEETOX_H295R_MTT_cell_viability: Viability Assessment in the CeeTox HT-H295R MTT Assay (AID 2283718).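 On AC50: curve fitted both ways so AC50 may mark viability loss or gain.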 The method in brief:
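H295R cells prestimulated 48 h with 10 uM forskolin, then exposed 48 h to test chemical (0.1% DMSO final). Viability by MTT (0.5 mg/ml, 4 h, 37 C), absorbance 570/650 nm; percent change versus DMSO, bidirectional fit.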

Assay [2] can be described thus: STM_H9_OrnCyssISnorm_ratio: Stemina devTOX quickPredict H9 human embryonic stem cell (hESC)-based Assay for Ornithine (ORN):Cystine (CYSS) Ratio (AID 2283714; active means hit-call score of the fitted dose curve at least 0.9, where 1 is the maximum). The method in brief: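 Undifferentiated H9 hESCs were exposed to compound for 72h with media and chemical replaced every 24h. Final 24-h conditioned media were deproteinized and analysed by UPLC-HRMS. ORN and CYSS peak areas were normalized to C13 internal standards and the ratio taken versus 0.1% DMSO.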

Assay [3] in a line: CCTE_Padilla_ZF_144hpf_TERATOSCORE: (Legacy) CCTE's 144 Hour Post-fertilization zebrafish Assay Teratoscore, Padilla Lab (AID 2283679).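 Further: zebrafish embryos with chorions exposed by immersion from 6-8 hpf to 5 dpf with daily renewal; teratogenicity score from eye scoring of death hatching and malformations at 144 hpf; higher score means more developmental defects relative to DMSO baseline.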 The essentials: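 Larvae scored by eye at 144 hpf for death, hatching and malformations after a day in clean Hanks'. Before that, daily-renewed exposure at 80 uM (0.4% DMSO, 26C) from roughly 6-8 hpf through 5 dpf, 4 embryos per chemical.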
Assay [4] in a line: Tanguay_ZF_120hpf_ActivityScore_legacy: (Legacy) Oregon State University Tanguay Lab 120 Hour Post-fertilization zebrafish Assay Score for Activity (AID 2283742; active means hit-call score of the fitted dose curve at least 0.9, where 1 is the maximum;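 on AC50: static exposure from 6 hpf until 120 hpf at 28 °C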). The method in brief: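 Tropical 5D wild-type zebrafish embryos, dechorionated with pronase at 4 hpf, were exposed singly from 6 hpf to 120 hpf statically at 28C in 0.64% DMSO. Malformations and mortality were scored as binary by brightfield, with the activity score combining 18 morphology components.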

In assay [5] the target is Luciferin 4-monooxygenase (Photinus pyralis) (UniProt P08659). Nature of the assay: CCTE_Simmons_QuantiLum_inhib_2: CCTE's Firefly Luciferase Inhibition Assay, Simmons Lab (AID 2283767; active means hit-call score of the fitted dose curve at least 0.9, where 1 is the maximum). The method in brief: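 Counter-screen for nonspecific enzyme inhibition: purified firefly luciferase incubated 30 min at 37C with chemicals up to 87.5 uM final, then luminescence measured after luciferin/dATP injection; activity fitted against DMSO baseline.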
Sequence of Luciferin 4-monooxygenase (Photinus pyralis) (P08659 whole entry, looked up): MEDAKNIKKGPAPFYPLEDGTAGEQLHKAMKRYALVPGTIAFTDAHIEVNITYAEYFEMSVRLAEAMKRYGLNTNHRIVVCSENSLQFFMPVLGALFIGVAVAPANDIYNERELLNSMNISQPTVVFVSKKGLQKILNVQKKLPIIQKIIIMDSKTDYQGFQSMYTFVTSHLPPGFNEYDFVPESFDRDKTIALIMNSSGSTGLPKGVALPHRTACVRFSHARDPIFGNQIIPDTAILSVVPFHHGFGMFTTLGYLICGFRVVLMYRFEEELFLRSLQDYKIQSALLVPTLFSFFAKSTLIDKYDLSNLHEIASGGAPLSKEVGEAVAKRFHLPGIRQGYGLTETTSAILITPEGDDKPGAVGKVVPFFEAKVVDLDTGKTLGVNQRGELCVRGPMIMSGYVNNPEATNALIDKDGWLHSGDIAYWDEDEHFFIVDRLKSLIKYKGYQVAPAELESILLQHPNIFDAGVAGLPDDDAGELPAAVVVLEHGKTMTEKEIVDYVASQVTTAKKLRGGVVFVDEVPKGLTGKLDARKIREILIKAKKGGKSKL

The subject of assay [6] is zebrafish Androgen Receptor (AR), gene 100005148. Briefly: ATG_zfAR_XSP1: Attagene TRANS-FACTORIAL Multi-Species (XSP1) HepG2 Assay for zebrafish Androgen Receptor (AR) (AID 2283771; active means hit-call score of the fitted dose curve at least 0.9, where 1 is the maximum). The essentials: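 HepG2 cells were transiently transfected with a zebrafish AR-GAL4 reporter system and partially stimulated with 3 nM 6-alpha-fluorotestosterone. Reporter mRNA was measured after 24 h dosing by RT-PCR with capillary electrophoresis, and gain-of-signal was fitted relative to DMSO.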

For assay [7], the target named is zebrafish Estrogen Receptor (ESR1), esr1 (gene 259252) (UniProt P57717). Briefly: ATG_zfER1_XSP1: Attagene TRANS-FACTORIAL Multi-Species (XSP1) HepG2 Assay for zebrafish Estrogen Receptor (ESR1) (AID 2283772; active means hit-call score of the fitted dose curve at least 0.9, where 1 is the maximum). The method in brief:
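Reporter mRNA induction, gauged via RT-PCR/capillary electrophoresis fluorescence relative to DMSO controls, in HepG2 cells transiently carrying GAL4-UAS reporter units; 24 h dosing.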

For assay [8], the system named is zebrafish Estrogen Receptor (ESR2B), gene 317733. Briefly: ATG_zfER2b_XSP1: Attagene TRANS-FACTORIAL Multi-Species (XSP1) HepG2 Assay for zebrafish Estrogen Receptor (ESR2B) (AID 2283773; active means hit-call score of the fitted dose curve at least 0.9, where 1 is the maximum). The essentials:
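HepG2 cells transiently transfected with multiple GAL4-UAS reporter units expressing chimeric zebrafish ER2b-Gal4; 24 h chemical exposure with 3 nM 6-alpha-fluorotestosterone present. Reporter mRNA measured by RT-PCR and capillary electrophoresis; gain of signal fitted versus DMSO.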

A short description of assay [9]: STM_H9_OrnithineISnorm_perc: Stemina devTOX quickPredict H9 human embryonic stem cell (hESC)-based Assay for Ornithine (ORN) Metabolite Biomarker, Normalized (AID 2283712).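 Further: ornithine released into spent medium during last day measured by mass spectrometry.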 The method in brief:
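Cells: undifferentiated H9 hESC. Dosing: 72 h, media replaced every 24 h. Sample: final 24-h conditioned media, 40% acetonitrile. Read: UPLC-HRMS ornithine area vs 13C standard, % DMSO control.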

Assay [10] is described as follows: STM_H9_CystineISnorm_perc: Stemina devTOX quickPredict H9 human embryonic stem cell (hESC)-based Assay for Cystine (CYSS) Metabolite Biomarker, Normalized (AID 2283713). The essentials: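 Secreted cystine was measured by UPLC-HRMS in H9 hESC medium after 72h compound exposure with 24-hourly replenishment. Values are standard-normalized areas relative to 0.1% DMSO.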

Sequence of zebrafish Estrogen Receptor (ESR1), esr1 (gene 259252) (P57717 whole entry, looked up, the tested form may be a part): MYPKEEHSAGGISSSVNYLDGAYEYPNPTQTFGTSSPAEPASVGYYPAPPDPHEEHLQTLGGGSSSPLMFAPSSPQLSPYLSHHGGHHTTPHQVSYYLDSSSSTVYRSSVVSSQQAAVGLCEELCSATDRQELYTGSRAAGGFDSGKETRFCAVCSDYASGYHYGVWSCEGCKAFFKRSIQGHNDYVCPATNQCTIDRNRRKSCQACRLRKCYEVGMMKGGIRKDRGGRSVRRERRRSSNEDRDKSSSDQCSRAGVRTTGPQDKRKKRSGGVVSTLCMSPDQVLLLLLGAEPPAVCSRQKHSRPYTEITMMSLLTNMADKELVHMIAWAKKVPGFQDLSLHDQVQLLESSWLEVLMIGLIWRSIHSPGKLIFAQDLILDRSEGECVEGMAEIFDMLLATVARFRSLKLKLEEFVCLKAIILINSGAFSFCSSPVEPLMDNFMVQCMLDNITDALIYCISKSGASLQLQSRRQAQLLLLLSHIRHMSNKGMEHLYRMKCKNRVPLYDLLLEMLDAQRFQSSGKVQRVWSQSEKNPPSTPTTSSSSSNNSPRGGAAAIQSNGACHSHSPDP

Regarding `CC(=N[Si](C)(C)C)O[Si](C)(C)C`, in assay [1], the result was inactive.
Same read-out and setting: the result for `CC(=O)c1ccc2ccccc2c1` reads “inactive”; that for `CCCCCCCCCCOC(=O)c1ccccc1C(=O)OCCCCCCCC`, “inactive”; that for `c1ccc(OCCOc2ccccc2)cc1`, “inactive”.
Regarding `COc1cc(OC)c2ccc(=O)oc2c1`, the outcome in assay [1] was inactive.
The same measure, in the same setting: the result for `COC(=O)C(C)Oc1ccc(Oc2ncc(C(F)(F)F)cc2Cl)cc1` (stereo not drawn) reads “inactive”; that for `OCC=Cc1ccccc1`, “inactive”; that for `c1coc(CNc2ncnc3nc[nH]c23)c1`, “inactive”.
For the molecule `CC(=O)C1=C(C)[C@@H]2C[C@@]3(C1)[C@H](C)CC[C@H]3C2(C)C`, the outcome in assay [2] was inactive. Besides, the concentration at half-maximal activity (AC50) in assay [1] was 50 µM (active).
For the molecule `COc1ccc2[nH]cc(CCNC(C)=O)c2c1`, the molecule was classed as inactive in assay [1].
On to `CC=CC(=O)C1=C(C)C=CCC1(C)C`, for which the result in [1] was inactive.
`CC/C(=C(\c1ccccc1)c1ccc(OCCN(C)C)cc1)c1ccccc1`: the AC50 in [3] was 1.43 µM (active) and 1.58 µM (active); in assay [4], 31.1 µM (active). The molecule was classed as inactive in assay [1], in [4], in [5], in assay [6], in assay [7] and in assay [8].
On to `COC(=O)c1cccc(C(=O)OC)c1`, for which the molecule was called inactive in [1].
`CC(=O)OC/C=C(C)/C=C/C=C(C)/C=C/C1=C(C)CCCC1(C)C`: the AC50 was 78.1 µM (active) in assay [2] and 73.7 µM (active) in [1]. Further, the molecule was called inactive in [5].
For `CCCCN(CCO)CCO`, in assay [2], the outcome was inactive.
`COC(=O)c1ccc(C(=O)OC)cc1`: the AC50 in [3] was 4.57 µM (active); in assay [4] it was 77.4 µM (active). Also, the result in [9], in assay [10], in assay [2] and in [1] was inactive.
Consider `OCCCO`, for which the result in [1] was inactive.
Consider `CCCCCC(=O)O[C@]1(C(C)=O)CC[C@H]2[C@@H]3CCC4=CC(=O)CC[C@]4(C)[C@H]3CC[C@@]21C`, for which the AC50 in [1] is 13.4 µM (active).

The values are drawn from PubChem BioAssay (EPA / NIEHS).
